These sequences were tested against APOBEC3G R374E/R376D (Homo sapiens, UniProt Q9HC16 Q9HC16:1-384, R374E,R376D) (assay: FP; binding impaired by 46%; 5 mM MgCl2, 37 C). Conditions: tags: Sf9, pAcG2T; label: internal fluorescein-dT; ssDNA; [15 (fluorescein-dT)].
Experimental: Apo3G-DNA binding were monitored by changes in steady state fluorescence depolarization (rotational anisotropy). Reaction mixtures (70 μl), containing an F-labeled DNA ([…]) in buffer (50 mM HEPES, pH 7.3, 1 mM DTT and 5 mM MgCl₂) and varying concentration of 0 to 500 nM Apo3G, were incubated at 37° C. The sequence of the ssDNA is: tta gat gag tgt aa(FdT) gtg ata tat gtg tat. Rotational anisotropy was measured as described previously (Chelico et al., 2006). The fraction of DNA bound to protein was determined as described previously (Bertram et al., 2004).

Chain of APOBEC3G R374E/R376D (Q9HC16 whole entry R374E/R376D, one chain of several): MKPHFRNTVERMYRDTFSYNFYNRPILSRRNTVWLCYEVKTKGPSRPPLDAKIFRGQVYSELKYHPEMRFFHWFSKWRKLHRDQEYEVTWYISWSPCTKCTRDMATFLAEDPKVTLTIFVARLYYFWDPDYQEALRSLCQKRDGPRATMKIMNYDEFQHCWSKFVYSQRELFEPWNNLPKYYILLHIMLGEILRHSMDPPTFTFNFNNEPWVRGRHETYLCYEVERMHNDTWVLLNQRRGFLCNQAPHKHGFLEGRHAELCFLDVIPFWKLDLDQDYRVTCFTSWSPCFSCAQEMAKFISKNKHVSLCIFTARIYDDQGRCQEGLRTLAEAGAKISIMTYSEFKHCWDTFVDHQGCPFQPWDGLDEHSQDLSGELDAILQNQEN

Sequence	binding signal
TTAGATGAGTGTAATGTGATATATGTGTAT	54 % of wt
